Measured values taken from PubChem BioAssay AID1159580 (chemical genetic matrix, 2015).
The campaign covered roughly 5,500 compounds. About 2,000 (36%) were called active. Roughly 18% stayed inconclusive and do not appear here. The list shows a part of the results. A number with no mark means an inactive call. No stated cut-off is given here; in the data, active means normalized growth mostly below about 0.91 (no sharp cut-off); inconclusive means no clear call, values can overlap the other calls; inactive means mostly above about 0.92.

Test: chemical genetic growth profiling, strain panel (AID 1159580);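 further: tested at 20 µM; growth read once vehicle control cultures reached saturation at 30 °C; 1 = growth at the plate median or of vehicle wells; lower values mean less growth of the strain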
Details: S. cerevisiae deletion strains, growth OD

**Q.** What does the source list for `COc1ccc2c(c1OC)C(=O)O[C@H]2[C@@H]1c2cc3c(cc2CCN1C)OCO3`?
**A.** normalized growth (locus YAL013W, strain DEP1, hits give low values): 1.01; normalized growth (locus YAL040C, strain CLN3, hits give low values): 0.973; normalized growth (locus YCL061C, strain MRC1 (second series), hits give low values): 1.01; normalized growth (locus YDR363W, strain ESC2, hits give low values): 1.02; normalized growth (locus YER002W, strain NOP16, hits give low values): 1.03; normalized growth (locus YGR078C, strain PAC10, hits give low values): 0.428 (active); normalized growth (locus YMR263W, strain SAP30, hits give low values): 1; normalized growth (locus YNL197C, strain WHI3, hits give low values): 1.01; normalized growth (locus YNL224C, strain SQS1, hits give low values): 0.996; normalized growth (locus YNL322C, strain KRE1, hits give low values): 1.02; normalized growth (locus YOR083W, strain WHI5 (second series), hits give low values): 1.07; normalized growth (locus YPL055C, strain LGE1, hits give low values): 1.01
